Experimental data as given in the supplement of paper PMC10681739.

target: T1, ETS1 (UniProt P14921); assay: ETS1 binding intensity (PBM fluorescence) in presence of RUNX1, normalised to ETS1-only experiment (arbitrary fluorescence units); higher = stronger binding; conditions: ETS1 concentration 1 nM; RUNX1 concentration 25 nM
T1 sequence: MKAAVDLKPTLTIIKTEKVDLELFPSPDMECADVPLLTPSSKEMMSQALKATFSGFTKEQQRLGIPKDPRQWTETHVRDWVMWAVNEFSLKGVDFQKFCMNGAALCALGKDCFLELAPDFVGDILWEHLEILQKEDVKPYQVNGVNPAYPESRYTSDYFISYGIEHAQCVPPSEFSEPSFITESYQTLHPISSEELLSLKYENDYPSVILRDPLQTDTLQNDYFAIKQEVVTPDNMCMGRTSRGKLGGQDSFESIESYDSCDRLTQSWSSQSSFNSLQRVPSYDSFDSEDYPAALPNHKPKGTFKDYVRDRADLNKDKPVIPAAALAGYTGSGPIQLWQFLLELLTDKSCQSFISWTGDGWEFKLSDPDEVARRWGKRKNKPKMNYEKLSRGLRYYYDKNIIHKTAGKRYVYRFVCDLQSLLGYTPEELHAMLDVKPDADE
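For RUNX1 binding intensity (PBM fluorescence) in presence of ETS1, normalised to RUNX1-only experiment in this document: Full-length recombinant human ETS1 or RUNX1 bound to double-stranded 36-bp genomic probes on microarrays, detected by protein-specific primary antibody and Alexa488 secondary, spot fluorescence as median of four replicate spots.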

Sequence	ETS1 binding intensity
CCAGAGCACATCCTACACGCACCACAACCTGAAAAC	396
CTGTGCGAGGCAGGATGTGGTCTCCCGCCACCAGGG	13800
GAGCTAGCCACTTCCTCCCCCACAACTACACCCAGG	914
TTGGTCAGCCTGCTTCCGGCTGTGGCTTCAGTTAGT	1920
GACAGGAAGTGACCTCAATTTCCCCGGCCACAGAAA	4280
CCAGCCACTTCCGCTCGTCCGCCTAATACCGCGCCT	2430
TGACATCCTCTGAGGCAGCAAGCTGCGGTGAAGTCT	561
CTGAAGAGGAAATGTATTCCTCATGTTGTGGTTGGC	1980
CCGGGTAGGATCCGGTTGCCTTTCTGCGGTGGAGGA	798
GCGCAGGTCCCGGATGTTGCGGACAGTATGAGGCAA	4560
GAAGAGGGTGGAGAAGGAAGTGGTCACACCACTTGC	2380
AGCTTGCCGGAAGCTGGTTGTTCGCTGCGGCGACCA	4380
GGGCTCCCAGAAGGATGTGGTTTCTGAGTACGTTGG	3520
ACCGGCCGAGCCAACTTCCGGCCGCAGAGGCTGCCG	7630
TTCTCATCCGGCCGGCTTGCTTTCCCCTGCGGTCGT	641
TCCCTAAGTCACATCCTGTGGGCAAAGGCCCTAGCA	935
GTGCCCCGGACCTACGGATACCACACACAGACAGGC	460
CAAAGGTTAAATGCAGGATGTGGTTTCTGCAGACTC	25400
TTTACTGAGAGGAAGTGGTTCTTGTGGGTGAAGGTC	6070
TGAGTCACATCCTGCAGGGCTGCGGTATCCTGGCTT	1680

Sequence	ETS1 binding intensity
CTGACAGTTACTTCCTGTCTTTGTGGGCGATTGTGA	4620
CACCGGAAAAGGCAAGCGCGGCCGCGCGGTTGGCGC	1090
CGAGTAGAGATAGCAGGAAGTGGTTTATTCTGAGGT	12600
GCGAGAGGGAGGAAGTGACTCACCAACCACAACAAA	5020
CGCCCACCACTTCCTGCTGGCGGTCGGCAAGCGTTG	2240
AGAAGCAGGCATGCAGGATGTGGTTAGTGCATGGTA	17400
GCATCATCACTTCCTGTTGTGGGCAGTCGTTGCCTG	5100
TTGCTCCCGGAAGCCCCGCCCGACCGCGGCTCCTGA	1970
GGAGGGGCTGGCCGGAAGTGAACCGCAGAGCACGCT	33500
GGGGCAGGAAGTGGAGGTTTGAAGTGGTTTAGAGTA	2310
GAGTTCTAGACTACAGGATGTGGTTAGAAGAAAAGA	56900
TTCATTTCTACCTTCCTGTGGTCTTTTTGCCTCCGA	470
CCCCACATCCGGGGGCCGGGGCCGGGCTGTGGGCTT	516
CCCCTCACTTCCCTCAACCCTTCCCACAAACTGGGA	571
TGCCGGGCCCCGGATGTCACCGCAGCCGCCATCTTA	6730
AGGTTAATACCCGGAACTACCACAACCGTCTTCCCT	862
CAACTGACCGGACAGAACACAGCCACAAAACACGAG	507
AGTCAAACAGGATGTGGCTGGGGAGGCGGTTGTCAC	4660
ACTCACTTCCGTTTAGCTTATCAACCACCAAGAGAC	1060
TCCCTCATGAGCTTCTTCCGCCCGCAACACGAGACT	481

target: RUNX1 (UniProt Q01196); assay: RUNX1 binding intensity (PBM fluorescence) in presence of ETS1, normalised to RUNX1-only experiment (arbitrary fluorescence units); higher = stronger binding; conditions: RUNX1 concentration 2 nM; ETS1 concentration 25 nM
Sequence (Q01196 whole entry): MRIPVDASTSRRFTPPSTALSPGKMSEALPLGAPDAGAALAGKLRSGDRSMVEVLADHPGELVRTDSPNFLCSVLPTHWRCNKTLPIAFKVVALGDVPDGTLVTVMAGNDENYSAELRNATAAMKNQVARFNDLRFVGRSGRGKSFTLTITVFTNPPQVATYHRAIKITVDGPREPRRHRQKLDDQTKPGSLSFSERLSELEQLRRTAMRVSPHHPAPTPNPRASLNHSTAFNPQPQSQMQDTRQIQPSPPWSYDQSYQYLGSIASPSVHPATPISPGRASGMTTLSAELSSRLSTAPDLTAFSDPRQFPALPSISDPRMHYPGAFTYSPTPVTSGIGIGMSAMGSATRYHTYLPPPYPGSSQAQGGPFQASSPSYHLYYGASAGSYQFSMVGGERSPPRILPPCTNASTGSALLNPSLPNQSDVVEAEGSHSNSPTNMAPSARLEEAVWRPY
Method: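 Cooperative gcPBM on 36-bp genomic probes with neighbouring ETS1 and RUNX1 sites. Recombinant human RUNX1 (2 nM) was incubated alone or with ETS1 (25 nM) and detected with anti-RUNX1 antibody plus Alexa488 secondary. Values are medians over 4 replicate spots; the RUNX1+ETS1 data were normalised to the RUNX1-only data. The probes sit in constant array flanks that are not printed.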

Sequence	RUNX1 binding intensity
CCAGAGCACATCCTACACGCACCACAACCTGAAAAC	1470
CTGTGCGAGGCAGGATGTGGTCTCCCGCCACCAGGG	3160
GAGCTAGCCACTTCCTCCCCCACAACTACACCCAGG	3420
TTGGTCAGCCTGCTTCCGGCTGTGGCTTCAGTTAGT	1420
GACAGGAAGTGACCTCAATTTCCCCGGCCACAGAAA	1770
CCAGCCACTTCCGCTCGTCCGCCTAATACCGCGCCT	4930
TGACATCCTCTGAGGCAGCAAGCTGCGGTGAAGTCT	1300
CTGAAGAGGAAATGTATTCCTCATGTTGTGGTTGGC	878
CCGGGTAGGATCCGGTTGCCTTTCTGCGGTGGAGGA	1480
GCGCAGGTCCCGGATGTTGCGGACAGTATGAGGCAA	1570
GAAGAGGGTGGAGAAGGAAGTGGTCACACCACTTGC	929
AGCTTGCCGGAAGCTGGTTGTTCGCTGCGGCGACCA	1220
GGGCTCCCAGAAGGATGTGGTTTCTGAGTACGTTGG	1260
ACCGGCCGAGCCAACTTCCGGCCGCAGAGGCTGCCG	1840
TTCTCATCCGGCCGGCTTGCTTTCCCCTGCGGTCGT	1650
TCCCTAAGTCACATCCTGTGGGCAAAGGCCCTAGCA	1570
GTGCCCCGGACCTACGGATACCACACACAGACAGGC	869
CAAAGGTTAAATGCAGGATGTGGTTTCTGCAGACTC	3990
TTTACTGAGAGGAAGTGGTTCTTGTGGGTGAAGGTC	1530
TGAGTCACATCCTGCAGGGCTGCGGTATCCTGGCTT	3310

Sequence	RUNX1 binding intensity
CTGACAGTTACTTCCTGTCTTTGTGGGCGATTGTGA	2390
CACCGGAAAAGGCAAGCGCGGCCGCGCGGTTGGCGC	1160
CGAGTAGAGATAGCAGGAAGTGGTTTATTCTGAGGT	1800
GCGAGAGGGAGGAAGTGACTCACCAACCACAACAAA	1220
CGCCCACCACTTCCTGCTGGCGGTCGGCAAGCGTTG	8670
AGAAGCAGGCATGCAGGATGTGGTTAGTGCATGGTA	3740
GCATCATCACTTCCTGTTGTGGGCAGTCGTTGCCTG	2360
TTGCTCCCGGAAGCCCCGCCCGACCGCGGCTCCTGA	1210
GGAGGGGCTGGCCGGAAGTGAACCGCAGAGCACGCT	2980
GGGGCAGGAAGTGGAGGTTTGAAGTGGTTTAGAGTA	1350
GAGTTCTAGACTACAGGATGTGGTTAGAAGAAAAGA	4800
TTCATTTCTACCTTCCTGTGGTCTTTTTGCCTCCGA	2320
CCCCACATCCGGGGGCCGGGGCCGGGCTGTGGGCTT	2140
CCCCTCACTTCCCTCAACCCTTCCCACAAACTGGGA	2350
TGCCGGGCCCCGGATGTCACCGCAGCCGCCATCTTA	1990
AGGTTAATACCCGGAACTACCACAACCGTCTTCCCT	985
CAACTGACCGGACAGAACACAGCCACAAAACACGAG	824
AGTCAAACAGGATGTGGCTGGGGAGGCGGTTGTCAC	2040
ACTCACTTCCGTTTAGCTTATCAACCACCAAGAGAC	3210
TCCCTCATGAGCTTCTTCCGCCCGCAACACGAGACT	1840
